Screens (PubChem BioAssay)
AMA1-RON2 inh: AMA1-RON2 (P. falciparum) interaction inhibition; 360,000 compounds, 0.2% hits; Potency, µM (titrated, usually from 58.2 µM), for the others: top-dose activity change, negative = inhibition, most hits filed as inhibitors; AlphaScreen AMA1-biotinylated RON2 peptide binding;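 also: potency is read from the fitted curve at half-maximal effect; 0% = vehicle wells and -100% = peptide control; nearly all actives have a fitted effect of over 45% in size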
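AMA1 (3D7) with his tag at 25 nM final met compounds first, then biotinylated RON2 peptide at 25 nM; detection used donor plus acceptor beads, 10 µg/mL apiece, read by AlphaScreen after 30 min at room temperature.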
Shiga toxin inh: Shiga toxin inhibition; Vero cells, Shiga toxin protein synthesis inhibition reporter; inhibition, % at 38.7 µM; 290,000 compounds, 9.2% hits; AID 2315; in the data active = inhibition mostly above about 28%, no sharp cut-off; inactive = mostly below about 43%; also: 0% is about no effect
AmpC no deterg: blocks E. coli AmpC beta-lactamase in detergent-free assay; 330,000 compounds, 0.52% hits; Potency, µM (series often up to 57.1 µM), for the others: at the highest dose activity change, negative = inhibition, usual class: inhibitors; P00811; AmpC nitrocefin hydrolysis, absorbance 480 nm, 0.0001% Triton;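 also: potency is read from the fitted curve at half-maximal effect; plate controls were no compound for no effect and no enzyme for full effect; nearly all actives have a fitted effect of over 20% in size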
Target sequence (P00811 whole entry, looked up): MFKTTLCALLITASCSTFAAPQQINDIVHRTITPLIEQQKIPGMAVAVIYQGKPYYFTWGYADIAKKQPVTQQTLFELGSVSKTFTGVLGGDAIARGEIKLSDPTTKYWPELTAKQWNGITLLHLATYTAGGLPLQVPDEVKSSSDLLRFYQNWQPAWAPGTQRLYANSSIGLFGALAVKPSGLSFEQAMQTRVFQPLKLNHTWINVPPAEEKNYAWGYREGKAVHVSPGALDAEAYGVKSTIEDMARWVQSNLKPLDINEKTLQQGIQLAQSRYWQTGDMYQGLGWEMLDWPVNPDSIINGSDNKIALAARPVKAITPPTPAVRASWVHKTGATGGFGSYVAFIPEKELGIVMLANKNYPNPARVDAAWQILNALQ
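20 mM phosphate pH 7.0 + 0.01% (detergent screen) or 0.0001% Triton X-100; 5.3 nM AmpC reagent; cpd preinc 15 min RT; nitrocefin (800 uM stock) to start; A480 q20 s × 4 min; Activity was normalised to no-enzyme and no-compound control wells.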
CHX counter: counter-screen for Shiga toxin inhibitors: cycloheximide protein synthesis inhibition; cell reporter, cycloheximide protein synthesis inhibition counterscreen; max response, %; 300,000 compounds, 12% hits; AID 2314; in the data active = max response mostly above about 13%, no sharp cut-off; inactive = mostly below about 14%; also: read at 38.3 µM for the half of the compounds with a filed dose; 0% is about no effect
SARS PLP yeast: inhibitors of SARS-CoV papain-like protease in yeast; Potency, µM (top dose mostly 32.9 µM), without a hit: at the highest dose activity, positive = growth rescue, hits mostly activators; AID 485353; 330,000 compounds, 0.19% hits; S. cerevisiae expressing SARS-CoV PLpro, growth rescue; calls by dose curve; also: potency is read from the fitted curve at half-maximal effect; 0% is about no effect; nearly all actives have a fitted effect of over 55% in size
AmpC detergent: blocks E. coli AmpC beta-lactamase in detergent assay | P00811 | AmpC hydrolysis of nitrocefin, absorbance 480 nm, 0.01% Triton | Potency, µM (titrated, usually from 114 µM), for inactives: at the top dose activity change, negative = inhibition, most hits filed as inhibitors | 370,000 compounds, 0.041% hits | AID 485294;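 also: potency is read from the fitted curve at half-maximal effect; 0% = no-compound wells and -100% = no-enzyme wells; nearly all actives have a fitted effect of over 25% in size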
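20 mM phosphate pH 7.0 + 0.01% (detergent screen) or 0.0001% Triton X-100; 5.3 nM AmpC reagent; cpd preinc 15 min RT; nitrocefin (800 uM stock) to start; A480 q20 s × 4 min; Activity was normalised to no-enzyme and no-compound control wells.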
Numbers without * were called inactive; u = inconclusive; x = no result given; + = active, no number; [ ] = dose if it differs, or a comment. Only a selection was taken, and hits are over-represented in it overall. Unless noted, calls follow the shape of the dose curve; as a rule, active = well fitted curve in the direction sought with a large enough effect; inconclusive = small, poorly fitted or top-dose-only effect, or another doubt; inactive = no such curve, though single readings can be large; an effect the other way counts as inactive or inconclusive.

SMILES	AMA1-RON2 inh	Shiga toxin inh	AmpC no deterg	CHX counter	SARS PLP yeast	AmpC detergent
CSCCC(NC(=O)COc1ccccc1)C(=O)OCC(=O)c1ccccc1 (stereo not drawn)	-4%	x	2%	x	x	3%
CCOc1ccc(N=C/C=C/c2ccccc2)c(O)c1	3%	64*	-23%	22*	-6%	u
CSc1nsc(N/N=C/c2ccccc2)c1C#N	5%	51*	-29%	30*	-3%	-1%
NC(=O)c1cccc(-c2cccc(OC(=O)NC3CCCCC3)c2)c1	1%	11	-16%	2	4%	u
O=S(=O)(Nc1ccc(Cc2ccncc2)cc1)N1CCCC1	13%	-6	-24%	-2	1%	0%
CCOc1ccccc1-n1c(SCC(=O)N(CC)CC)nnc1-c1ccccn1	-10%	-3	16%	-3	-6%	-12%
O=C(CC1CCCCC1)NCCOc1ccccc1	-12%	50*	-16%	9.7*	30%	-2%
CCCCC(=O)N/N=C/c1c(O)n(Cc2ccco2)c(=O)[nH]c1=O	16%	12	-21%	1	0%	u
Cc1cc(C(=O)Cn2nc(C(=O)O)c3ccccc3c2=O)c(C)n1-c1ccc(OC(F)F)cc1	-16%	19	-4%	4	0%	-4%
COc1ccc(CN(C)C(=O)c2ccccc2OCc2c(C)noc2C)c(OC)c1	66%	x	56%	x	-1%	6%
O=C1CN(c2nc(-c3cccs3)nc3sc4c(c23)CCCC4)CCN1	10%	58*	85%	35*	-1%	2%
Cc1ccc(Cl)cc1N1CCN(C(=O)c2ccc3nc(N4CCC(C)CC4)sc3c2)CC1	x	x	x	x	x	2%
Nc1nc(SCC(=O)Nc2ccc(OCc3ccccc3)cc2)n[nH]1	-6%	58*	-20%	28*	0%	7%
Cc1cccc(Nc2ncnc3ccc(Br)cc23)c1	35%	-15	-33%	-2	-4%	4%
Cc1ccc(C(=O)NCC(=O)N2CCCCCCC2)cc1	88%	x	-9%	x	-12%	3%
O=C(CCCCCN1C(=O)c2cccc3cccc(c23)C1=O)NCCCO	5%	x	30%	3	2%	-14%
O=C(Nc1nc(-c2ccccc2)cs1)C1CCCO1 (stereo not drawn)	-14%	111*	-5%	38*	-2%	5%
CN(C)/C=N/c1ncn(-c2ncc(C(F)(F)F)cc2Cl)n1	33%	50*	-4%	20	-1%	7%
COc1ccc(NC(=O)C2CC(c3c(F)cccc3Cl)=NO2)cc1 (stereo not drawn)	0%	x	-15%	18*	-5%	0%
CCOc1[nH]n(-c2ccccc2)c(=O)c1C=Nc1ccc(OC)cc1	15%	23	-19%	14	2%	u
CCOc1ccc(OCc2ccc(C(=O)O)o2)cc1	-3%	60*	-7%	33*	2%	4%
Cc1cc(C(=O)NC2CC(C)(C)Cc3c2cnn3-c2ccc(F)cc2)no1 (stereo not drawn)	12%	37*	45%	18	3%	4%
CC(Sc1nncn1C)C(=O)Nc1nnc(C(C)C)s1 (stereo not drawn)	24%	7	-9%	-1	1%	u
COc1cc(/C=N/NC(=O)/C(=C\c2ccc3c(c2)OCO3)NC(=O)c2ccccc2)ccc1O	1%[11.6 µM]	8	-12%	-1	-15%	u
Cn1c(-c2ccc(F)cc2)cnc1SCC(=O)N1CCCCC1	0%	38	-1%	33*	2%	-2%
SMILES	AMA1-RON2 inh	Shiga toxin inh	AmpC no deterg	CHX counter	SARS PLP yeast	AmpC detergent
O=C(O)CSc1nnc(SCc2cccc3ccccc23)s1	-6%	-7	-16%	-5	17%	u
COCCSc1nnc(NS(=O)(=O)Cc2ccccc2)s1	6%	6	-27%	2	-2%	3%
O=C(CSc1ncn(-c2ccccc2)n1)Nc1nncs1	-5%	-9	-20%	-1	1%	-2%
N/C(Cc1nc(-c2ccc(Br)cc2)cs1)=N\O	-12%	78*	-29%	26*	-1%	1%
O=[N+]([O-])c1cccc(N=Cc2sc3ccccc3c2O)c1	x	86*	-23%	38*	1%	-5%
COc1ccc(NC(=O)CN(C)C(=O)c2cc3c(s2)CCC(C)C3)cc1 (stereo not drawn)	-1%	19	-5%	14*	-5%	3%
COc1ccccc1C1=NC(c2ccccc2)CN1c1ccccc1 (stereo not drawn)	122%	2	-19%	-1	-3%	2%
NC(=O)C1CCN(C(=O)CCSCc2ccccc2)CC1	1%	7	-2%	24*	u	3%
COc1ncnc2sc(-c3ccccc3)cc12	12%	82	-6%	66*	16%	-12%
O=C(CSc1cn(CC(=O)N2CCOCC2)c2ccccc12)Nc1ccccc1C(F)(F)F	x	x	x	x	x	16%
CCC(Oc1ccccc1)C(=O)Nc1ccccc1C(=O)N1CCOCC1 (stereo not drawn)	18%	20	-4%	-3	-4%	5%
CCCCCn1cnc2c(sc3nc4c(cc32)CSC(C)(C)C4)c1=O	-14%	150*	-15%	61*	-11%	-2%
Cc1ccc(NC(=O)Cc2ccc(Cl)cc2)nc1	10%	x	x	x	x	x
COc1ccc(-c2cc(=O)oc3cc(OCC(C)=O)ccc23)cc1	5%	3	19%	-2	-24%	-4%
CCN(CC)c1ccc(S(=O)(=O)N2CCOCC2)cc1NC(=O)CNCc1ccccc1	-1%	-6	151%	0	1%	6%
CCOC(=O)c1ccc(/C=C2/C=C(c3ccccc3)N(c3ccc(Cl)c(C(=O)O)c3)C2=O)cc1	-12%	10	-12%	-2	8%	-1%
O=C(NN=Cc1ccccc1Cl)c1ccccc1	0%	x	x	x	x	x
COC(=O)C[C@H](NC(=O)Cn1cnc2c(SC)nc(N)nc21)C(=O)OC	0%	x	-15%	x	2%	x
COc1cccc(/C=N/n2c(-c3cc(C)[nH]n3)n[nH]c2=S)c1	57%	20	-30%	12	-1%	-1%
CC(C)c1nnc(NC(=O)c2nc(S(=O)(=O)Cc3ccc(F)cc3)ncc2Cl)s1	62%	98*	-39%	59*	0%	-1%
C(=N\N1CCN(c2ccccn2)CC1)/c1ccco1	-14%	44*	-16%	22*	0%	-7%
COC(=O)c1ccc(NC(=S)NC2CCCCC2)cc1	-18%	41*	-17%	23	7%	u
Cn1c(=O)n(C)c2cc(NC(=O)c3ccccc3)ccc21	-9%	x	x	x	x	x
Cc1c(C(=O)N/N=C/c2ccc(Cl)cc2)[nH]c2ccc(Cl)cc12	37%	-18	14µM*	-2	-67%	-12%
O=C(Nc1ccc(NC(=O)c2ccco2)c(Cl)c1)c1ccccc1	-5%	79*	-27%	47*	-2%	2%
COC(=O)c1c(C(=O)OC)c2cc(C)ccn2c1Cl	9%	-14	-13%	-3	2%	-8%
